Measurements reported in PubChem BioAssay (Tox21).
Several values for one entry are separate records, joined by “and”; a condition that tells them apart may be missing. Equal entries are not always repeated. Results filed as inconclusive are left out. Activity calls are given as the source filed them. Unless noted, calls follow the shape of the dose curve; as a rule, active = well fitted curve in the direction sought with a large enough effect in the repeat runs; inconclusive = weak or mixed curves; inactive = no such curve, though single readings can be large; an effect the other way counts as inactive or inconclusive.

Tests used:
[1] = qHTS assay to identify small molecule agonists of the estrogen receptor alpha (ER-alpha) signaling pathway in the presence of an antagonist - cell viability counter screen (AID 1259386);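 also: cells exposed to compounds for 22 h at 37 °C before the viability read; nearly all actives have a fitted effect of over 30% in size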; also: potency is read from the fitted curve at half-maximal effect
Outline: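 Fluorescent CellTiter-Fluor viability signal from VM7Luc4E2 cells, with the reagent added during the final hour of a 22hr compound exposure at 37C in the presence of 10.0nM ICI-182,780.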

[2] = molecular target: Progesterone receptor (Homo sapiens) (UniProt P06401); experiment: qHTS assay to identify small molecule agonists of the progesterone receptor (PR) signaling pathway (AID 1346784; calls by dose curve; also: nearly all actives have a fitted effect of over 30% in size)
Sequence of Progesterone receptor (Homo sapiens) (P06401 whole entry, looked up): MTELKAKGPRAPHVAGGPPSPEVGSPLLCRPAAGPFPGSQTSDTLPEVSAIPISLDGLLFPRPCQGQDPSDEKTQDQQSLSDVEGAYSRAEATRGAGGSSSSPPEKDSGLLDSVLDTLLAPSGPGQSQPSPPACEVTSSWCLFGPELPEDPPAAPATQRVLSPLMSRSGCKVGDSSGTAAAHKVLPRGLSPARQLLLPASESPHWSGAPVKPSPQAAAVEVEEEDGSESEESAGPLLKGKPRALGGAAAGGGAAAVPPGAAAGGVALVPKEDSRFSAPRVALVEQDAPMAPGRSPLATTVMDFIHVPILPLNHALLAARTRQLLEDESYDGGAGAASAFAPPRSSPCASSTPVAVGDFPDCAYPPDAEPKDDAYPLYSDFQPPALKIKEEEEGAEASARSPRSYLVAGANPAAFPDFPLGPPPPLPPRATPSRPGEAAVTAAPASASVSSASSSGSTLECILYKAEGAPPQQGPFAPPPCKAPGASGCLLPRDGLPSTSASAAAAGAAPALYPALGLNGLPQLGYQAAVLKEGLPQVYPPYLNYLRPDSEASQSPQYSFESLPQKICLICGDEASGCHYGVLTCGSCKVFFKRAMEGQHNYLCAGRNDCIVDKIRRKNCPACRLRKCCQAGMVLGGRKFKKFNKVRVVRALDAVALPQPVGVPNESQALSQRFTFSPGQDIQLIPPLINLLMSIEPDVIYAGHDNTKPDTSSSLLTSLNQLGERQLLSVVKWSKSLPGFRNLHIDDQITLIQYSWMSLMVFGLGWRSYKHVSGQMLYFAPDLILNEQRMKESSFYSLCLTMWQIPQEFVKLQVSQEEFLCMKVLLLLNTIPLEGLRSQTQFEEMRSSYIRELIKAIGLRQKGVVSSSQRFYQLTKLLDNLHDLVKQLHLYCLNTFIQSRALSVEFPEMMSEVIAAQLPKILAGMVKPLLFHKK
Outline: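 Reporter assay, GripTite PR-UAS-bla HEK 293T cells: 16 hr exposure to DMSO-dissolved compounds at 37C, 5% CO2, in steroid-depleted (2% charcoal-stripped FBS) medium; beta-lactamase measured by FRET fluorescence.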

[3] = qHTS assay to identify small molecule antagonists of the progesterone receptor (PR) signaling pathway - cell viability counter screen (AID 1346798); also: nearly all actives have a fitted effect of over 50% in size; also: potency is read from the fitted curve at half-maximal effect
Outline: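 In the same plates used for the beta-lactamase readout, cell viability of compound- and R5020-treated PR-UAS-bla HEK293T cells (16 hr, 37C) was assessed by CellTiter-Glo luminescence.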

[4] = qHTS assay to identify small molecule antagonists of the TGF-beta/Smad signaling pathway - cell viability counter screen (AID 1346824); also: nearly all actives have a fitted effect of over 50% in size
Outline: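 SBE-bla HEK 293T cells were plated overnight at 37 C, then given compounds in DMSO plus TGF-beta1 (added as 0.25 ng/mL solution) for 5 hr. After the bla read, CellTiter-Glo was added to the same wells and luminescence read after 30 min at room temperature.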

[5] = qHTS assay to identify small molecule agonists of the TGF-beta/Smad signaling pathway - cell viability counter screen (AID 1346829); also: top concentration of the series differs between compounds; nearly all actives have a fitted effect of over 45% in size
Outline: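 Tox21 qHTS format: SBE-bla HEK 293T cells treated with DMSO-dissolved compounds for 5 hr; CellTiter-Glo luminescence after 30 min at room temperature.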

[6] = qHTS assay to identify small molecule agonists of the TGF-beta/Smad signaling pathway (AID 1346859; active = well fitted activation curve with a large enough effect in the signal ratio in the repeat runs, not every such curve was filed as active; the % refers to the signal ratio; also: series mostly up to about 77 µM)
Outline: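 Screening used HEK 293T SBE-bla cells at 4,000/well. Test agents: 5 hr, 37 C. Detection: FRET substrate, 2 hr RT, then excitation 405 nm with emissions at 460 and 530 nm.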

[7] = molecular target: Thyrotropin-releasing hormone receptor (Homo sapiens) (UniProt P34981); experiment: qHTS assay to identify small molecule antagonists of the thyrotropin-releasing hormone receptor (TRHR) signaling pathway (AID 1346877; active = well fitted inhibition curve with a large enough effect in the repeat runs, not every such curve was filed as active; also: series mostly up to about 51 µM)
Sequence of Thyrotropin-releasing hormone receptor (Homo sapiens) (P34981 whole entry, looked up): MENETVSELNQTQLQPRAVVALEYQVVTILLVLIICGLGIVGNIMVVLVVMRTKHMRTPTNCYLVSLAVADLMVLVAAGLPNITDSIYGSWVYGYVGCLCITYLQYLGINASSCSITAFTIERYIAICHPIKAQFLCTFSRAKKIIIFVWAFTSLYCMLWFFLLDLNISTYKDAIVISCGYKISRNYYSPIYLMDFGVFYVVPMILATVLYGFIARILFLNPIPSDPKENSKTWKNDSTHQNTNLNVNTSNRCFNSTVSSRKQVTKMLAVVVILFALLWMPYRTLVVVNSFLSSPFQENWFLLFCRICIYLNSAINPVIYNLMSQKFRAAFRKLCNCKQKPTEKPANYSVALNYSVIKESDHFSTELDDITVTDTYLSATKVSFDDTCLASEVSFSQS
Outline: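 In this cell-based calcium flux format, HEK293 cells expressing TRHR received test compound for 5 min before the agonist TRH (1 nM final). Dye loading lasted 2 h at 37 °C.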

[8] = molecular target: Thyrotropin-releasing hormone receptor (Homo sapiens) (UniProt P34981); experiment: qHTS assay to identify small molecule agonists of the thyrotropin-releasing hormone receptor (TRHR) signaling pathway (AID 1346891; calls by dose curve; also: series mostly up to about 58 µM)
Outline: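 Readout was intracellular calcium fluorescence in TRHR-Hek293 cells. Cells were incubated 18 h, dye-loaded 2 h at 37 °C, and treated with compound in agonist mode.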

[9] = molecular target: Progesterone receptor (Homo sapiens) (UniProt P06401); experiment: qHTS assay to identify small molecule antagonists of the progesterone receptor (PR) signaling pathway (AID 1346795; active = well fitted inhibition curve with a large enough effect in the signal ratio in the repeat runs, not every such curve was filed as active; the % refers to the signal ratio; also: potency is read from the fitted curve at half-maximal effect)
Outline: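 Stimulus R5020 at 1 nM final; cells HEK293T PR-UAS-bla; medium with 2% charcoal-stripped FBS; compound exposure 16 hr at 37C, 5% CO2; detection by FRET beta-lactamase substrate, 2 hr, room temperature.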

[10] = qHTS assay to identify small molecule agonists of the progesterone receptor (PR) signaling pathway - cell viability counter screen (AID 1346799; calls by dose curve; also: nearly all actives have a fitted effect of over 45% in size; also: potency is read from the fitted curve at half-maximal effect)
Outline: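 Multiplexed viability read: CellTiter-Glo luminescence, 30 min RT, following LiveBLAzer FRET measurement on PR-UAS-bla HEK293T cells exposed to compounds 16 hr.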

Measured: Potency

CCCC(=O)OCOC(=O)C1=C(C)NC(C)=C(C(=O)OC)C1c1cccc(Cl)c1Cl (stereo unspecified)
inactive: [1] | [2] | [3] | [4] | [5] | [6]

CC[N+](CC)(CC)CCOc1ccc(/C=C/c2ccccc2)cc1
inactive: [1] | [2] | [3] | [4] | [6] | [7] | [8]

C[Si](Cl)(c1ccccc1)c1ccccc1
inactive: [1] | [3] | [4] | [5] | [6]
active: [9] 29.9 µM

CCC(CC)(CC(=O)Nc1cccc(/C=C/c2nc(C3CCC3)cs2)c1)C(=O)O
inactive: [1] | [2] | [3] | [4] | [6] | [7] | [8]

COc1cccc2c1C(=O)c1c(O)c3c(c(O)c1C2=O)C[C@@](O)(C(C)=O)C[C@@H]3O[C@H]1C[C@H](N)[C@H](O)[C@H](C)O1
inactive: [3] | [10] | [4] | [5] | [7] | [8]
active: [1] 27.5 µM and 21.1 µM

CC(C)(c1cc(Br)c(OCC(Br)CBr)c(Br)c1)c1cc(Br)c(OCC(Br)CBr)c(Br)c1 (stereo unspecified)
inactive: [1] | [3] | [10] | [4] | [5] | [6] | [7] | [8]

Cc1cc(=O)oc2cc(O)cc(O)c12
inactive: [1] | [9] | [3] | [4] | [5] | [7] | [8]

CC1(C)CCC[C@]2(C)[C@H]3CC(=O)O[C@]3(C)CC[C@@H]12
inactive: [1] | [2] | [10] | [4] | [5] | [7] | [8]

CC1=CCC(=C(C)C)CC1
inactive: [1] | [9] | [3] | [10] | [4] | [5] | [6]

COC(=O)Nc1nc2ccc(C(=O)c3ccccc3)cc2[nH]1
inactive: [1] | [2] | [4] | [5] | [7] | [8]

OCCN1CCN(CCCN2c3ccccc3Sc3ccc(C(F)(F)F)cc32)CC1
active: [10] 10.6 µM
inactive: [1] | [2] | [4] | [5] | [6] | [7] | [8]

CCCC(=O)OCCc1ccccc1
inactive: [1] | [2] | [3] | [4] | [5] | [6] | [7] | [8]

COc1c(C)c2c(c(O)c1C/C=C(\C)CCC(=O)OCCN1CCOCC1)C(=O)OC2
inactive: [1] | [2] | [4] | [5] | [6] | [7] | [8]

CCC(=O)OC(=O)CC
inactive: [1] | [9] | [3] | [4] | [6] | [7] | [8]
active: [10] 54 µM

CCCCCCCCCCC[C@@H](C[C@@H]1OC(=O)[C@H]1CCCCCC)OC(=O)[C@H](CC(C)C)NC=O
inactive: [1] | [2] | [3] | [4] | [5] | [6] | [7] | [8]

Nc1ccc(Oc2ccc(Cl)cc2)cc1
inactive: [1] | [4] | [5] | [6]
active: [9] 18.9 µM

CCO[Si](OCC)(OCC)OCC
inactive: [1] | [3] | [10] | [4] | [5] | [6]

CC(C)(C)c1csc(-c2cc3cc(OCc4ccccc4CC(=O)O)ccc3o2)n1
inactive: [1] | [4] | [5] | [7] | [8]
active: [9] 43.3 µM

CN(C)[C@@H](CCOc1cccc2ccccc12)c1ccccc1
inactive: [1] | [2] | [5] | [6] | [7] | [8]

C#C[C@]1(OC(C)=O)CC[C@H]2[C@@H]3CCC4=C/C(=N/O)CC[C@@H]4[C@H]3CC[C@@]21CC
inactive: [1] | [4] | [5] | [6] | [7] | [8]
active: [9] 29.8 µM

S=c1nccc[nH]1
inactive: [1] | [2] | [3] | [4] | [6] | [7] | [8]

Cc1c2ccccc2c(C)c2c1ccc1ccccc12
inactive: [1] | [2] | [4] | [7] | [8]
active: [3] 27 µM and 30.6 µM

CC(=O)[C@H]1CC[C@H]2[C@@H]3CCC4=CC(=O)CC[C@]4(C)[C@H]3CC[C@]12C
inactive: [1]
active: [3] 54.2 µM

CC(C)=CCC1=C(O)c2ccccc2C(=O)C1=O
inactive: [2] | [4] | [5] | [6] | [7] | [8]
active: [1] 43 µM

CN(C)Cc1cc(C(C)(C)C)c(O)c(C(C)(C)C)c1
inactive: [1] | [2] | [4] | [6]

CCCCCCCCCCCCOCCOCCOCCOCCOCCOCCOCCOCCOCCO
active: [1] 23.7 µM | [9] 23.7 µM
inactive: [5] | [6] | [7] | [8]

S=C([S-])NCCNC(=S)[S-].S=C([S-])NCCNC(=S)[S-].[Mn+2].[Zn+2]
inactive: [1] | [2] | [4] | [5] | [6]

CCCCCCCCCCCCOC(=O)c1ccc(O)cc1
inactive: [1] | [2] | [3] | [4] | [6] | [7] | [8]
